# In PubChem BioAssay (Tox21):
# “And” between values parts separate entries of the source, which are not always exact repeats. Identical values can stand only once. Inconclusive results are not listed. Entries that show only a call come without a potency. A structure can be active in one record and inactive in another. The source made the active and inactive calls. Unless noted, calls come from the whole dose curve; as a rule, active = well fitted curve in the direction sought with a large enough effect in the repeat runs; inconclusive = weak or mixed curves; inactive = no such curve, though single readings can be large; an effect the other way counts as inactive or inconclusive.
# Tests used:
# [1] = qHTS assay to identify small molecule antagonists of the constitutive androstane receptor (CAR) signaling pathway - cell viability counter screen (AID 1224837); note: nearly all actives have a fitted effect of over 45% in size
# Summary of the method: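 Fluorescence from CellTiter-Fluor served as the viability signal. Human hepatoma HepG2 cells stably bearing hCAR and CYP2B6-2.2kb received compound plus CITCO (50 nM final) for 23 hr.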
# [2] = biological target: Nuclear receptor subfamily 1 group I member 3 (Homo sapiens) (UniProt Q14994); experiment: qHTS assay to identify small molecule antagonists of the constitutive androstane receptor (CAR) signaling pathway (AID 1224838);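 note: HepG2 cells stably expressing hCAR with CYP2B6 luciferase reporter stimulated by CITCO; nearly all actives have a fitted effect of over 40% in size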
# Nuclear receptor subfamily 1 group I member 3 (Homo sapiens), sequence (Q14994 whole entry, looked up): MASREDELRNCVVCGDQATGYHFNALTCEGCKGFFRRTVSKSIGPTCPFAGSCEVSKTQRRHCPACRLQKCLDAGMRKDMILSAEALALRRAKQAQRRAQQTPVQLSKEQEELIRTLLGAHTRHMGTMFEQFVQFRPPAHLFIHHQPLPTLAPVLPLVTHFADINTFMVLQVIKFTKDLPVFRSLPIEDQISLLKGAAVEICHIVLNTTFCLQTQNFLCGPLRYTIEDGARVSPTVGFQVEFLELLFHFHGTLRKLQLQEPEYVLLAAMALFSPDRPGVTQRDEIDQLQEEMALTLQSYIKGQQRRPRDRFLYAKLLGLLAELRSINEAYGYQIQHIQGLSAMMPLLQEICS
# Summary of the method: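 Quantitative HTS in double-stable HepG2-CYP2B6-hCAR cells. After 4 h plating, cells get compound (15 concentrations) and CITCO at 50 nM final, incubate 24 h at 37 C, then ONE-Glo luminescence is read.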
# [3] = biological target: Nuclear receptor subfamily 1 group I member 3 (Homo sapiens) (UniProt Q14994); experiment: qHTS assay to identify small molecule agonists of the constitutive androstane receptor (CAR) signaling pathway (AID 1224839); note: nearly all actives have a fitted effect of over 15% in size; note: potency is the fitted concentration of half-maximal effect;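 for activation: HepG2 cells stably carrying human CAR and a CYP2B6 luciferase reporter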
# Summary of the method: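 Cells were plated and incubated 4 hrs, then dosed with compounds at 15 concentrations. PK11195 was added to 0.75 uM final. After 24 hrs at 37 C, luciferase luminescence was measured.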
# [4] = qHTS assay to identify small molecule antagonists of the estrogen related receptor signaling pathway with the pleiotropic PPARgamma coactivator (PGC) from Tox21 10K library - cell viability counter screen (AID 1224840; active = well fitted cell-killing curve with a large enough effect in the repeat runs, not every such curve was filed as active; note: nearly all actives have a fitted effect of over 40% in size)
# Summary of the method: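 Compounds in DMSO, alongside positive and negative controls, were pinned onto PGC/ERR cells (2,000 per well). Exposure lasted 17.5 hours at 37 C, followed by a 30-minute CellTiter-Fluor incubation and fluorescence reading.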
# [5] = qHTS assay to identify small molecule agonists of the hypoxia (HIF-1) signaling pathway - cell viability counter screen (AID 1224844; calls by dose curve; note: nearly all actives have a fitted effect of over 50% in size)
# Summary of the method: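 Luminescent ATP content (CellTiter-Glo, 30 min, room temperature) served as the viability measure in HRE-bla ME-180 cells exposed to compounds for 17 hrs in low-serum medium (0.5% dialyzed FBS).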
# [6] = qHTS assay to identify small molecule agonists of H2AX (AID 1224845; active = well fitted activation curve with a large enough effect in the signal ratio in the repeat runs, not every such curve was filed as active; the % refers to the signal ratio)
# Summary of the method: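 Wild-type CHO-K1 cells, plated overnight, exposed 3hr at 37C to 15 concentrations (0.76% DMSO final). Lysed, then HTRF anti-pH2AX (S139) cryptate and anti-H2AX-d2 antibodies, 24 hr room temperature; 665/620 nm emission read.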
# [7] = qHTS assay to identify small molecule agonists of the hypoxia (HIF-1) signaling pathway (AID 1224846; active = well fitted activation curve with a large enough effect in the signal ratio in the repeat runs, not every such curve was filed as active; the % refers to the signal ratio)
# Summary of the method: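 Measured by blue/green FRET after loading CCF4-AM: beta-lactamase expressed from a hypoxia response element in ME-180 cells. Test agents were delivered in DMSO and left 17 hrs; cells had been plated 5 hrs earlier in low-serum (0.5% dialyzed FBS) medium.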
# [8] = qHTS assay to identify small molecule agonists of H2AX - cell viability counter screen (AID 1224847; calls by dose curve; note: top concentration of the series differs between compounds; nearly all actives have a fitted effect of over 30% in size)
# Summary of the method: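 Cytotoxicity counter screen in wild-type CHO-K1 cells: a 3 hr compound treatment at 37C across 15 concentrations, followed by CellTiter-Glo luminescence to gauge viable cells.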
# [9] = qHTS RealTime-Glo MT Cell Viability Assay in HepG2 cells - 24 hour (AID 1224867); note: nearly all actives have a fitted effect of over 50% in size
# Summary of the method: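 HepG2 suspension premixed with RealTime-Glo reagents is plated at 600 cells per well and left 5 h at 37 C/5% CO2. Compounds in DMSO then go in, and bioluminescence reflecting viable cell number is recorded over 40 h.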
# [10] = qHTS RealTime-Glo MT Cell Viability Assay in HEK293 cells - 32 hour (AID 1224868); note: nearly all actives have a fitted effect of over 50% in size; note: potency is the fitted concentration of half-maximal effect
# Summary of the method: (§1)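 Reads taken at 0, 8, 16, 24, 32 and 40 h from the same wells. HEK293 cells (600/well) carried RealTime-Glo reagents from seeding, with compound added after a 5 h settle at 37 C.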
# [11] = A CellTox Green Cytotoxicity Assay to monitor cytotoxicity in HEK293 cells - 0 hour (AID 1224869); note: nearly all actives have a fitted effect of over 50% in size; note: potency is the fitted concentration of half-maximal effect
# Summary of the method: (§2)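 Each value comes from one timepoint of a single continuous run in which HEK293 cells with CellTox Green were exposed to compound for up to 40 h at 37 C, dye fluorescence rising with cell death.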
# [12] = qHTS RealTime-Glo MT Cell Viability Assay in HepG2 cells - 40 hour (AID 1224870); note: nearly all actives have a fitted effect of over 50% in size
# Summary of the method: (§3)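 HepG2 cells (600/well) mixed with RealTime-Glo MT reagent, settled 5 h at 37 C/5% CO2 before compound addition. Nonlytic NanoLuc luminescence from viable-cell prosubstrate reduction read repeatedly during 40 h treatment at 37 C.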
# [13] = A CellTox Green Cytotoxicity Assay to monitor cytotoxicity in HEK293 cells - 40 hour (AID 1224871); note: nearly all actives have a fitted effect of over 45% in size; note: potency is the fitted concentration of half-maximal effect
# Summary of the method: as §2
# [14] = qHTS RealTime-Glo MT Cell Viability Assay in HEK293 cells - 16 hour (AID 1224872); note: nearly all actives have a fitted effect of over 50% in size; note: potency is the fitted concentration of half-maximal effect
# Summary of the method: as §1
# [15] = qHTS RealTime-Glo MT Cell Viability Assay in HepG2 cells - 8 hour (AID 1224873); note: nearly all actives have a fitted effect of over 55% in size
# Summary of the method: as §3
# [16] = qHTS RealTime-Glo MT Cell Viability Assay in HEK293 cells - 40 hour (AID 1224874); conditions: RealTime-Glo luminescence; max response: stronger effect = lower value; note: nearly all actives have a fitted effect of over 50% in size; note: potency is the fitted concentration of half-maximal effect
# Summary of the method: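 qHTS format; HEK293 cells with NanoLuc/prosubstrate reagent, 37 C/5% CO2 for 5 h pre-dosing; compounds 23 nL in DMSO; luminescence at each time point reflects viable cells.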
# [17] = biological target: Thyrotropin receptor (Homo sapiens) (UniProt P16473); experiment: qHTS assay to identify small molecule agonists of the thyroid stimulating hormone receptor (TSHR) signaling pathway (AID 1224843; calls by dose curve; note: nearly all actives have a fitted effect of over 45% in size; note: potency is the fitted concentration of half-maximal effect)
# Thyrotropin receptor (Homo sapiens), sequence (P16473 whole entry, looked up): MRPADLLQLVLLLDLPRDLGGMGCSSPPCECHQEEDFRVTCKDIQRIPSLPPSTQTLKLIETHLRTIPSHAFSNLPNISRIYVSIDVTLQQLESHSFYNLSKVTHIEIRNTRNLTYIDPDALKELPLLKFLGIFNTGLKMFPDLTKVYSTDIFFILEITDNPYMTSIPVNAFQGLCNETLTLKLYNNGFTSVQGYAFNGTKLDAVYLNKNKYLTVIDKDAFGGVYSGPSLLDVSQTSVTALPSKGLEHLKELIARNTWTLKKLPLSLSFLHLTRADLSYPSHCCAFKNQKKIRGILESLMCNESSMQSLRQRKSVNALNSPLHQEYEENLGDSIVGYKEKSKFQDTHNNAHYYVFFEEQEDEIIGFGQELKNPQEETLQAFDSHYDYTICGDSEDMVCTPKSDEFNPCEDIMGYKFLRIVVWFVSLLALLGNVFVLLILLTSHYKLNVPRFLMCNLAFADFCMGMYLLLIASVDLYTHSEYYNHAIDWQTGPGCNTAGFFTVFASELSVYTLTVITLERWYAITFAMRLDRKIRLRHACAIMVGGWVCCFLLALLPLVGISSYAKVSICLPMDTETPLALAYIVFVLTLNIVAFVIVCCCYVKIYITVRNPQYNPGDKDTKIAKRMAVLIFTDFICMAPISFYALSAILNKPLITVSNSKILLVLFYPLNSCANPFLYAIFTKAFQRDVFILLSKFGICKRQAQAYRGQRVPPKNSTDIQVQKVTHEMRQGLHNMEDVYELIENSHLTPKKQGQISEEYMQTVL
# Summary of the method: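 TSHR-HEK293 cells in agonist mode, 30 min room-temperature step, then cAMP measured by competitive HTRF (cAMP-d2 with anti-cAMP cryptate) after 1 h at room temperature. Tested at 15 concentrations in triplicate.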
# [18] = qHTS assay to identify small molecule agonists of the estrogen related receptor signaling pathway with the pleiotropic PPARgamma coactivator (PGC) from Tox21 10K library (AID 1224842); note: nearly all actives have a fitted effect of over 15% in size; note: potency is the fitted concentration of half-maximal effect
# Summary of the method: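 PGC/ERR reporter cell line, 2,000 cells per well, incubated 6 h at 37 C before 23 nL compound in DMSO was added. After 18 h at 37 C, One-Glo luminescence read following 30 min at room temperature.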
# [19] = qHTS assay to identify small molecule antagonists of the estrogen related receptor (ERR) signaling pathway from Tox21 library (AID 1224848); note: nearly all actives have a fitted effect of over 50% in size
# Summary of the method: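 ERR reporter cell line (from NTP) seeded 2,000 cells/well, rested 6 h at 37 C/5% CO2, then pin-dosed with compounds in DMSO. After 18 h at 37 C, ONE-Glo added; luminescence read after 30 min at room temperature.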
# [20] = qHTS assay to identify small molecule agonists of the estrogen related receptor (ERR) signaling pathway from Tox21 library (AID 1224849; calls by dose curve; note: nearly all actives have a fitted effect of over 15% in size); conditions: ERR reporter cell line, ONE-Glo luciferase, 18 h
# Summary of the method: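 We plated ERR reporter cells, waited 6 h, added compounds in DMSO by pin tool and incubated them 18 h at 37 C. ONE-Glo was then added and luminescence read after 30 min.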
smiles,measurement,setting,value
O=C(O)c1ccccc1O,Potency,[1],inactive
same,Potency,[2],inactive
same,Potency,[3],inactive
same,Potency,[4],inactive
same,Potency,[5],inactive
same,Potency,[6],inactive
same,outcome,[7],inactive
same,Potency,[8],inactive
same,Potency,[9],inactive
same,Potency,[10],inactive
same,Potency,[11],inactive
same,Potency,[12],inactive
same,Potency,[13],inactive
same,Potency,[14],inactive
same,Potency,[15],inactive
same,max response,[16],2.39% (inactive) [middle of 5 runs]
CCCC[n+]1ccccc1,Potency,[1],inactive
same,Potency,[4],inactive
same,Potency,[17],inactive
same,Potency,[5],inactive
same,Potency,[6],inactive
same,outcome,[7],inactive
same,Potency,[8],inactive
same,Potency,[9],inactive
same,Potency,[10],inactive
same,Potency,[11],inactive
same,Potency,[12],inactive
same,Potency,[13],inactive
same,Potency,[14],inactive
same,Potency,[15],inactive
Cc1cc(Cl)ccc1N,Potency,[1],inactive
same,Potency,[2],inactive
same,Potency,[3],inactive
same,Potency,[4],inactive
same,Potency,[17],inactive
same,Potency,[5],inactive
same,Potency,[6],inactive
same,outcome,[7],inactive
same,Potency,[8],inactive
same,Potency,[9],inactive
same,Potency,[10],inactive
same,Potency,[11],inactive and 38.9 µM (active)
same,Potency,[12],inactive
same,Potency,[13],inactive and 38.9 µM (active)
same,Potency,[14],inactive
same,Potency,[15],inactive
same,max response,[16],9.86% (inactive) and 3.76% (inactive) and 5.35% (inactive)
O=c1[nH]c(=O)n(Cl)c(=O)n1Cl,Potency,[1],inactive
same,Potency,[4],inactive
same,Potency,[18],inactive
same,Potency,[5],inactive
same,Potency,[6],inactive
same,outcome,[7],inactive
same,Potency,[8],inactive
same,Potency,[19],inactive
same,"activity change, positive = activation",[20]; at 92.4 µM (top of the series),2.32% (inactive) and 2.59% (inactive) and 1.02% (inactive)
same,Potency,[9],inactive
same,Potency,[10],inactive
same,Potency,[11],inactive
same,Potency,[12],inactive
same,Potency,[13],inactive
same,Potency,[14],inactive
same,Potency,[15],inactive
same,max response,[16],3.74% (inactive) and 3.92% (inactive) and 2.88% (inactive)
Cc1cc(-c2ccc(N)c(C)c2)ccc1N,Potency,[1],inactive
same,Potency,[2],inactive
same,Potency,[3],12.2 µM (active)
same,Potency,[4],inactive
same,Potency,[17],1.35 µM (active)
same,Potency,[5],inactive
same,outcome,[7],inactive
same,Potency,[8],inactive
same,Potency,[9],inactive
same,Potency,[10],inactive
same,Potency,[11],inactive
same,Potency,[12],inactive
same,Potency,[13],inactive
same,Potency,[14],inactive
same,Potency,[15],inactive
same,max response,[16],-20.5% (inactive) and -19.5% (inactive) and -26% (inactive)
CC[N+](CC)(CC)CC,Potency,[1],inactive
same,Potency,[2],inactive
same,Potency,[3],inactive
same,Potency,[4],inactive
same,Potency,[17],inactive
same,Potency,[5],inactive
same,Potency,[6],inactive
same,outcome,[7],inactive
same,Potency,[8],inactive
same,Potency,[9],inactive
same,Potency,[10],inactive
same,Potency,[11],inactive
same,Potency,[12],inactive
same,Potency,[13],inactive
same,Potency,[14],inactive
same,Potency,[15],inactive
same,max response,[16],2.86% (inactive) and 1.18% (inactive) and -0.431% (inactive)
CCOP(=S)(OCC)Oc1ccc2c(C)c(Cl)c(=O)oc2c1,Potency,[1],inactive
same,Potency,[2],inactive
same,Potency,[3],31 µM (active) and 27.3 µM (active) and 29.8 µM (active)
same,Potency,[4],inactive
same,Potency,[18],inactive and 11.9 µM (active)
same,Potency,[17],inactive
same,Potency,[5],inactive
same,Potency,[6],inactive
same,outcome,[7],inactive
same,Potency,[8],inactive
same,Potency,[19],inactive
same,"activity change, positive = activation",[20]; at 42.5 µM (top of the series),25.6% (active)
same,"activity change, positive = activation",[20]; at 92.4 µM (top of the series),-10.9% (inactive) and -28.3% (inactive)
same,Potency,[9],inactive
same,Potency,[10],12.4 µM (active) and 43.6 µM (active) and inactive
same,Potency,[11],inactive
same,Potency,[12],inactive
same,Potency,[13],inactive
same,Potency,[14],14 µM (active) and 43.6 µM (active) and inactive
same,Potency,[15],inactive
same,Potency,[16],12.4 µM (active) and 43.6 µM (active)
same,max response,[16],-24.9% (inactive)
O=c1nc(O)n(Cl)c(=O)n1Cl,Potency,[1],inactive
same,Potency,[4],inactive
same,Potency,[18],inactive
same,Potency,[5],inactive
same,Potency,[6],inactive
same,outcome,[7],inactive
same,Potency,[8],inactive
same,Potency,[19],inactive
same,"activity change, positive = activation",[20]; at 92.4 µM (top of the series),9.16% (inactive) and 1.98% (inactive) and 3.37% (inactive)
same,Potency,[9],inactive
same,Potency,[10],inactive
same,Potency,[11],inactive
same,Potency,[12],inactive
same,Potency,[13],inactive
same,Potency,[14],inactive
same,Potency,[15],inactive
same,max response,[16],3.95% (inactive) and 2.22% (inactive)
Oc1ccccc1-c1ccccc1,Potency,[1],inactive
same,Potency,[2],inactive
same,Potency,[3],inactive and 35.2 µM (active)
same,Potency,[4],inactive
same,Potency,[5],inactive
same,Potency,[6],inactive
same,outcome,[7],inactive
same,Potency,[8],inactive
same,Potency,[9],inactive
same,Potency,[10],inactive
same,Potency,[11],inactive
same,Potency,[12],inactive
same,Potency,[13],inactive
same,Potency,[14],inactive
same,Potency,[15],inactive
same,max response,[16],-9.5% (inactive) [middle of 4 runs]
Nc1ccc(Cl)cc1,Potency,[1],inactive
same,Potency,[2],inactive
same,Potency,[3],inactive
same,Potency,[4],inactive
same,Potency,[17],inactive
same,Potency,[5],inactive
same,Potency,[6],inactive
same,outcome,[7],inactive
same,Potency,[8],inactive
same,Potency,[9],inactive
same,Potency,[10],inactive
same,Potency,[11],inactive
same,Potency,[12],inactive
same,Potency,[13],inactive
same,Potency,[14],inactive
same,Potency,[15],inactive
same,max response,[16],-5.43% (inactive) and 1.39% (inactive)
